Data on 63 molecules can be found in the antibiotic and cytotoxicity screens of Wong et al. (2023).

Molecules are shown by their SMILES. Out of some 39,000 compounds screened, about 1,500 (3.8%) were called active. Only a selection was taken, and actives are over-represented in it overall.

This test has as its system HSkMC (human skeletal muscle cells). Briefly: cytotoxicity call (relative viability < 0.9). The settings on record: 10 µM.
Take `O=C(O)c1cn(C2CC2)c2cc(N3CCC(O)(COc4ccc(N5C[C@H](CO)OC5=O)cc4F)CC3)c(F)cc2c1=O`: the cytotoxicity call is “inactive”. Regarding `C[C@@H]1CN([C@H](C)CO)C(=O)c2cc(NC(=O)Nc3ccc(C(F)(F)F)cc3)ccc2O[C@@H](C)CCCCO[C@@H]1CN(C)Cc1ccc(C(F)(F)F)cc1`, the cytotoxicity call was “active”. On to `C[C@@H]1CN([C@@H](C)CO)C(=O)c2cc(NC(=O)Nc3cccc4ccccc34)ccc2O[C@@H](C)CCCCO[C@H]1CN(C)C(=O)Nc1ccc2c(c1)OCO2`, for which the cytotoxicity call was “inactive”. On to `COC(=O)c1cccnc1`, for which the cytotoxicity call was “inactive”. The same measure for `CC(C)NC(=O)Nc1ccc2c(c1)CC(=O)N([C@H](C)CO)C[C@@H](C)[C@@H](CN(C)Cc1ccc(-c3ccccc3)cc1)O2`: “inactive”.

On to `C[C@H](CO)N1C[C@H](C)[C@@H](CN(C)Cc2ccc(C(F)(F)F)cc2)Oc2c(NC(=O)c3nc4ccccc4s3)cccc2C1=O`, for which the cytotoxicity call was “inactive”. For `C[C@@H]1CN([C@@H](C)CO)C(=O)c2cc(NC(=O)Nc3ccc(F)cc3)ccc2O[C@@H]1CN(C)Cc1ccc(Cl)c(Cl)c1`, the cytotoxicity call is “active”.

As to `Cc1ccc(S(=O)(=O)Nc2ccc3c(c2)CC(=O)N([C@H](C)CO)C[C@H](C)[C@@H](CN(C)Cc2ccc(Oc4ccccc4)cc2)O3)cc1`, the cytotoxicity call was “inactive”. Regarding `CN1CCN(C(=O)C[C@H]2CC[C@@H]3[C@H](COC[C@@H](O)CN3C(=O)Nc3ccc4c(c3)OCO4)O2)CC1`, the cytotoxicity call was “inactive”. Regarding `O=C([C@H]1[C@H](CO)[C@H]2Cn3c(cccc3=O)[C@H]2N1C(=O)C1CCCC1)N1CCOCC1`, the cytotoxicity call was “inactive”. `COc1ccc(NC(=O)Nc2ccc3c(c2)C(=O)N([C@@H](C)CO)C[C@@H](C)[C@@H](CN(C)Cc2ccc(C(=O)Nc4ccccc4N)cc2)O3)cc1`: the cytotoxicity call is “inactive”.

As for `CN1CCC(Nc2nc(Nc3ccc(Oc4ccccc4)cc3)c3c(O)ncc(Br)c3n2)CC1`, the cytotoxicity call is “active”. For `C[C@@H]1CN([C@H](C)CO)C(=O)c2cc(NS(=O)(=O)c3ccc(F)cc3)ccc2O[C@@H]1CN(C)Cc1ccc(Oc2ccccc2)cc1`, the cytotoxicity call was “active”. Take `C[C@H](CO)N1C[C@H](C)[C@H](CN(C)Cc2ccc(-c3ccccc3)cc2)Oc2ccc(NC(=O)NC3CCCCC3)cc2CC1=O`: the cytotoxicity call was “inactive”. In the case of `CN(C)c1ccc2c(=O)[nH][nH]c(=O)c2c1`, the cytotoxicity call was “inactive”. Take `C[C@@H]1CN([C@H](C)CO)C(=O)c2cc(NS(=O)(=O)c3ccc(Cl)cc3)ccc2O[C@@H]1CN(C)Cc1ccc(Oc2ccccc2)cc1`: the cytotoxicity call is “active”. As for `CC(=O)N[C@H]1[C@H](O[C@H]2CC[C@]3(C)[C@H]4CC=C5[C@@H]6CC(C)(C)CC[C@]6(C(=O)O[C@H]6OC[C@@H](O)[C@@H](O)[C@@H]6O)[C@@H](O)C[C@@]5(C)[C@]4(C)CC[C@H]3C2(C)C)O[C@H](CO[C@H]2OC[C@@H](O)[C@@H](O[C@H]3OC[C@@H](O)[C@@H](O)[C@@H]3O)[C@@H]2O)[C@@H](O[C@@H]2O[C@@H](C)[C@H](O)[C@@H](O)[C@H]2O[C@@H]2O[C@@H](C)[C@H](O)[C@@H](O)[C@H]2O)[C@@H]1O`, the cytotoxicity call was “inactive”. On to `CO[C@@H]1CN(C)C(=O)c2ccc(NC(=O)CC(F)(F)F)cc2OC[C@H](C)N(C(=O)C2CCOCC2)C[C@H]1C`, for which the cytotoxicity call was “inactive”. As for `C[C@H]1CN([C@@H](C)CO)C(=O)c2cccc(NC(=O)Nc3cccc4ccccc34)c2O[C@H]1CN(C)C(=O)Nc1ccc(F)cc1`, the cytotoxicity call was “inactive”.

Regarding `C[C@@H]1CCCCO[C@H](CN(C)S(=O)(=O)c2cccs2)[C@H](C)CN([C@@H](C)CO)C(=O)c2cc(NC(=O)Cc3ccccc3)ccc2O1`, the cytotoxicity call was “inactive”. The result for `C[C@@H]1CCCCO[C@H](CN(C)CC2CC2)[C@H](C)CN([C@@H](C)CO)C(=O)c2cc(NC(=O)Nc3ccc(C(F)(F)F)cc3)ccc2O1` reads “active”; that for `COc1cccc(-c2cnc3c(c2)C(=O)N([C@H](C)CO)C[C@H](C)[C@H](CN(C)S(=O)(=O)c2cccs2)O3)c1`, “inactive”; that for `CC(C)NC(=O)N(C)C[C@@H]1Oc2c(NS(=O)(=O)c3cn(C)cn3)cccc2C(=O)N([C@@H](C)CO)C[C@@H]1C`, “inactive”.

Take `C[C@@H]1CN([C@@H](C)CO)C(=O)Cc2cc(NC(=O)Nc3ccc(C(F)(F)F)cc3)ccc2O[C@@H]1CN(C)Cc1ccc2c(c1)OCO2`: the cytotoxicity call is “active”. Take `C[C@H]1CCCCO[C@H](CN(C)C(=O)Nc2ccc3c(c2)OCO3)[C@@H](C)CN([C@@H](C)CO)C(=O)c2cc(NC(=O)CCC(F)(F)F)ccc2O1`: the cytotoxicity call is “inactive”.

Take `Cc1c(-c2ccnn2C)cc(C(=O)NCc2ccc(S(C)(=O)=O)cn2)c(=O)n1-c1cccc(C(F)(F)F)c1`: the cytotoxicity call is “inactive”. For the molecule `C[C@@H]1CN([C@H](C)CO)C(=O)c2cc(NC(=O)Cn3cnnn3)ccc2O[C@H]1CN(C)CC1CCCCC1`, the cytotoxicity call was “inactive”.

On to `Cc1ccc(S(=O)(=O)N(C)C[C@H]2Oc3c(NC(=O)Nc4ccc(C(F)(F)F)cc4)cccc3C(=O)N([C@@H](C)CO)C[C@@H]2C)cc1`, for which the cytotoxicity call was “inactive”. Take `COc1ccc(NC(=O)Nc2cccc3c2O[C@H](CN(C)Cc2ccc(Oc4ccccc4)cc2)[C@H](C)CN([C@H](C)CO)C3=O)cc1`: the cytotoxicity call is “inactive”. Consider `CN(C)CCOc1c(Br)cc(/C=C/C(=O)NCCCOc2c(Br)cc(CCN(C)C)cc2Br)cc1Br`, for which the cytotoxicity call is “inactive”.

For `C[C@H](CO)N1C[C@H](C)[C@H](CN(C)S(C)(=O)=O)Oc2ccc(NS(=O)(=O)c3ccc(F)cc3)cc2C1=O`, the cytotoxicity call was “inactive”. For `C[C@@H]1CN([C@@H](C)CO)C(=O)c2cc(NC(=O)Nc3ccc(C(F)(F)F)cc3)ccc2O[C@@H]1CN(C)Cc1ccc(C(F)(F)F)cc1`, the cytotoxicity call is “active”. Regarding `C[C@@H]1CN([C@@H](C)CO)C(=O)c2cc(NC(=O)NC3CCCCC3)ccc2O[C@@H](C)CCCCO[C@H]1CN(C)C(=O)Nc1ccc2c(c1)OCO2`, the cytotoxicity call was “active”.

As for `C[C@@H]1CN([C@@H](C)CO)C(=O)Cc2cc(NC(=O)Cc3ccccc3)ccc2O[C@@H]1CN(C)Cc1ccc(Cl)c(Cl)c1`, the cytotoxicity call was “active”. On to `O=C(C[C@@H]1CC[C@H](NS(=O)(=O)c2ccc(F)cc2)[C@H](CO)O1)NCc1ccc(Cl)c(Cl)c1`, for which the cytotoxicity call is “inactive”.

Take `CC(C)NC(=O)Nc1ccc2c(c1)C(=O)N(C)[C@H]1CC[C@@H](CC(=O)NCc3ccc(F)cc3)O[C@@H]1CO2`: the cytotoxicity call is “inactive”. Turning to `COC(=O)[C@@H](N)c1cccc(OC)c1`, the cytotoxicity call is “inactive”. Take `C[C@H]1CCCCO[C@H](CN(C)Cc2ccc(Cl)c(Cl)c2)[C@@H](C)CN([C@@H](C)CO)C(=O)c2cc(NC(=O)Cc3ccccc3)ccc2O1`: the cytotoxicity call is “inactive”.

For the molecule `CC1CCC2(C(=O)O)CCC3(C)C(=CCC4C5(C)CCC(O)C(C)(C)C5CCC43C)C2C1C` (stereo not drawn), the cytotoxicity call was “active”. For the molecule `CO[C@@H]1CN(C)C(=O)c2cc(NC(=O)C3CC3)ccc2OC[C@H](C)N(C(=O)C2CCOCC2)C[C@H]1C`, the cytotoxicity call was “inactive”. For `Cn1nc(C2CC2)cc1N`, the cytotoxicity call is “inactive”. As to `CCOC(=O)[C@H]1C/C=C/C[C@H](C(=O)OCC)C(=O)O[C@H]2[C@@H](OC)O[C@H](COC(=O)NCCCCCC(=O)NO)[C@@H](OC(=O)Nc3ccccc3)[C@@H]2OC1=O`, the cytotoxicity call was “inactive”. For the molecule `C[C@@H]1CN([C@@H](C)CO)C(=O)c2cc(C#Cc3ccccc3F)cnc2O[C@@H]1CN(C)C(=O)Cc1ccncc1`, the cytotoxicity call was “inactive”. As for `C[C@@H]1CCCCO[C@H](CN(C)C(=O)C2CCCCC2)[C@@H](C)CN([C@H](C)CO)C(=O)c2cc(NS(=O)(=O)c3ccc(Cl)cc3)ccc2O1`, the cytotoxicity call is “inactive”.

Regarding `CC(C)(C)[S@](=O)N1Cc2cc(C(=O)N[C@@H]3CCN(Cc4ccccc4)C3)nc(-c3cccc(-c4cccnc4)c3)c2[C@@H]1CCO`, the cytotoxicity call was “inactive”. Take `Cc1noc(C)c1S(=O)(=O)Nc1cccc2c1O[C@@H](CN(C)CC1CC1)[C@@H](C)CN([C@@H](C)CO)C2=O`: the cytotoxicity call was “inactive”.

For the molecule `COc1ccc(NC(=O)Nc2ccc3c(c2)[C@H]2C[C@H](CC(=O)NCc4ccncc4)O[C@H](CO)[C@H]2O3)cc1`, the cytotoxicity call was “inactive”. Take `COc1cc(OC)cc(C(=O)Nc2nc(-c3ccc4c(c3)CCN4C(=O)CN3CCOCC3)cs2)c1`: the cytotoxicity call was “inactive”. Take `C[C@@H]1CN([C@H](C)CO)C(=O)c2cc(NC(=O)Cc3ccccc3)ccc2O[C@@H](C)CCCCO[C@@H]1CN(C)C(=O)C1CCCCC1`: the cytotoxicity call is “inactive”. For the molecule `C[C@H]1CCCCO[C@@H](CN(C)Cc2ccc(C(=O)O)cc2)[C@@H](C)CN([C@@H](C)CO)C(=O)c2cc(NC(=O)Nc3cccc4ccccc34)ccc2O1`, the cytotoxicity call is “inactive”. Consider `C[C@H](NC(=O)C[C@H]1CC[C@H](NC(=O)CN2CCOCC2)[C@@H](CO)O1)c1ccccc1`, for which the cytotoxicity call is “inactive”. On to `C[C@H](CO)N1C[C@H](C)[C@H](CN(C)C(=O)CCC(F)(F)F)OCCCC[C@H](C)Oc2ccc(NS(=O)(=O)c3ccccc3)cc2C1=O`, for which the cytotoxicity call was “inactive”.

On to `C[C@@H]1CCCCO[C@@H](CN(C)S(=O)(=O)c2cccs2)[C@H](C)CN([C@@H](C)CO)C(=O)c2cc(NC(=O)Nc3cccc4ccccc34)ccc2O1`, for which the cytotoxicity call is “inactive”.

As for `COc1cccc2c1C(=O)c1c(O)c3c(c(O)c1C2=O)C[C@@](O)(C(=O)CO)C[C@@H]3O[C@H]1C[C@H](N)[C@@H](O)[C@H](C)O1`, the cytotoxicity call was “inactive”. Consider `C[C@H]1CN([C@@H](C)CO)C(=O)c2cccc(NS(=O)(=O)c3cn(C)cn3)c2O[C@@H]1CN(C)C(=O)NC1CCCCC1`, for which the cytotoxicity call is “inactive”. `O=C(N[C@@H](c1ccc(-c2ccccc2)cc1)c1cnccn1)C1CCN(Cc2ccc(Oc3ccccc3)cc2)CC1`: the cytotoxicity call is “inactive”. Consider `C[C@@H]1CN([C@H](C)CO)C(=O)c2cc(Br)cnc2O[C@@H]1CN(C)S(=O)(=O)c1ccccc1`, for which the cytotoxicity call was “inactive”. The same measure for `c1ccc(C2C3=C(CCCC3)SC3=C2CCCC3)cc1`: “inactive”; for `C[C@@H]1CN([C@@H](C)CO)C(=O)Cc2cc(NC(=O)Nc3ccc4c(c3)OCO4)ccc2O[C@@H]1CN(C)Cc1ccc(C(F)(F)F)cc1`: “inactive”.

Regarding `C=CCOC(=O)[C@@H]1[C@@H]2C=C[C@]3(O2)[C@H](C(=O)N(CC=C)Cc2ccccc2)N(c2cccc(Cl)c2CO)C(=O)[C@@H]13`, the cytotoxicity call was “inactive”. On to `O=C1CN(S(=O)(=O)Cc2ccccc2)C[C@@H]2[C@H](c3ccc(C#Cc4cccc(F)c4)cc3)[C@@H](CO)N12`, for which the cytotoxicity call was “inactive”.

As to `C[C@H](CO)N1C[C@H](C)[C@@H](CN(C)Cc2ccc(Oc3ccccc3)cc2)Oc2c(NC(=O)C3CCCCC3)cccc2C1=O`, the cytotoxicity call is “active”.

Take `CC(C)(O)C#Cc1ccc([C@H]2[C@H](CO)N3CCCCN(S(C)(=O)=O)C[C@@H]23)cc1`: the cytotoxicity call is “inactive”.
